# HCV inhibitor – qHTS Assay for Inhibitors of Hepatitis C Virus (HCV); Potency, µM (series often up to 41.8 µM), inactives show at the top dose activity change, negative = inhibition, usual class: inhibitors; 340,000 compounds, 3.4% hits; Huh7.5.1 HCVcc-Cre infection, luciferase reporter, 44 h; AID 651820, 2012; also: % is scaled to controls: 0 for no effect and ±100 for the full control effect
#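 Compounds are dispensed onto cells plated 4 h earlier at 1,000 per well, with HCVcc-Cre virus (about 0.5 moi) added next. Following 44 h of culture, luminescent signal is measured for 15 sec after 15 min with substrate at room temperature.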
# NS1 function inh – qHTS Assay for Inhibitors of Influenza NS1 Protein Function; Potency, µM (titrated, usually from 46.1 µM), for inactives: top-dose activity, positive = more growth; 270,000 compounds, 0.4% hits; calls by dose curve; also: actives are rising curves; nearly all actives have a fitted effect of over 50% in size
#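 A cell-based growth assay was used: compounds that relieve NS1-induced slow growth of budding yeast raise OD600. Assay medium was yeast nitrogen base with ammonium sulphate and -URA supplement, pH 6.0, with 2% galactose.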
# Pf growth 48h – Primary qHTS for delayed death inhibitors of the malarial parasite plastid, 48 hour incubation. AID 504832, 2011. P. falciparum luciferase growth in erythrocytes, 48 h. Potency, µM (series often up to 28.7 µM), inactives show at the top dose activity change, negative = inhibition, actives largely listed as inhibitors. 310,000 compounds, 5.9% hits; also: % is scaled to controls: 0 for no effect and ±100 for the full control effect
#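 Compounds are pin-transferred into medium, infected erythrocytes (2% hematocrit, 0.1% parasitemia final) are added, and plates sit one parasite generation at 37 C in 5% CO2. Detection reagent is then added and luminescence measured.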
# SARS PLP yeast – qHTS of Yeast-based Assay for SARS-CoV PLP. Potency, µM (top dose mostly 32.9 µM), inactives show at the top dose activity, positive = growth rescue, most hits filed as activators. S. cerevisiae expressing SARS-CoV PLpro, growth rescue. 330,000 compounds, 0.19% hits; calls by dose curve; also: 0% is about no effect; nearly all actives have a fitted effect of over 55% in size
# Pf growth 96h – Primary qHTS for delayed death inhibitors of the malarial parasite plastid, 96 hour incubation; P. falciparum luciferase reporter growth, 96 h; AID 504834, 2011; Potency, µM (series often up to 28.7 µM), inactives show at the top dose activity change, negative = inhibition, most hits filed as inhibitors; 320,000 compounds, 6.9% hits; also: % is scaled to controls: 0 for no effect and ±100 for the full control effect
#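 96 h incubation, 37 C, 5% CO2, of luciferase-reporter P. falciparum-infected RBCs (2% hematocrit, 0.05% parasitemia final) with test compounds; endpoint luminescence.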
# AMA1-RON2 inh – qHTS for Inhibitors of AMA1-RON; Towards Development of Antimalarial Drug Lead: Primary Screen | AlphaScreen AMA1-biotinylated RON2 peptide binding | Potency, µM (titrated, usually from 58.2 µM), without a hit: top-dose activity change, negative = inhibition, usual class: inhibitors | 360,000 compounds, 0.2% hits | AID 720542, 2013;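 also: 0% = vehicle wells and -100% = peptide control; nearly all actives have a fitted effect of over 45% in size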
#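 AMA1 (3D7) with his tag at 25 nM final met compounds first, then biotinylated RON2 peptide at 25 nM; detection used donor plus acceptor beads, 10 µg/mL apiece, read by AlphaScreen after 30 min at room temperature.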
# The depositor's hits bear a star; ? = inconclusive; / = no result given; ! = not active in a repeat; [ ] = remark or other dose. Hits are enriched below; roughly 12% of the tested compounds scored in any of these assays. Unless noted, calls follow the shape of the dose curve; as a rule, active = well fitted curve in the direction sought with a large enough effect; inconclusive = small, poorly fitted or top-dose-only effect, or another doubt; inactive = no such curve, though single readings can be large; an effect the other way counts as inactive or inconclusive. Potency is read from the fitted curve at half-maximal effect.
SMILES,HCV inhibitor,NS1 function inh,Pf growth 48h,SARS PLP yeast,Pf growth 96h,AMA1-RON2 inh
Cc1cc(C(=O)CSc2ccc(F)cc2)cc(C)c1O,?,-9%,42%,-2%,83%,-9%
CCOC(=O)C1=C(C)N(C)C(=O)NC1c1cccc([N+](=O)[O-])c1 (stereo unspecified),-7%,/,/,/,/,-2%
CCN(CC)C(=O)N[C@H]1C[C@@H]2c3cccc4[nH]cc(c34)C[C@H]2N(C)C1,0%[8.37 µM],-16%,?,-1%,0.93µM*,?
CCn1cc(C(=O)NCc2ccc3c(c2)OCO3)c(=O)c2cc(S(=O)(=O)N(C)C)ccc21,-17%,-22%,12µM*,-24%,?,?
COc1cccc(C(=O)N(c2ccc(C)cc2)C2C=CS(=O)(=O)C2)c1 (stereo unspecified),-19%,/,-1%,1%,?,0%
Cc1nc2ccccc2n1C1CCN(C(=O)Nc2ccccc2)CC1,?,-3%,?,0%,17%,0%
CC(C)OC(=O)c1c(NC(=O)c2ccco2)sc2c1CCCCC2,?,?,/,12%,20%,55%
COc1ccc(NC(=O)CN(C)S(=O)(=O)c2ccc3c(c2)c(=O)n(C)c(=O)n3C)cc1,0%,5%,0%,2%,13µM*,11%
CCOC(=O)c1c(-c2ccccc2Cl)csc1NC(=O)c1cc(S(=O)(=O)N2CCOCC2)ccc1C,?,24%,15µM*,8%,?,0%
CCCCSCCCNC(=O)CCCN1C(=O)c2ccccc2Sc2ncccc21,-1%,-4%,?,-1%,?,-9%
Cc1ccc(Cl)cc1NC(=O)CCC(=O)NCc1ccco1,17%,9%,1%,-2%,?,-22%
COc1ccccc1/C=N/NC(=O)CC(=O)NCCc1ccccc1,-6%,/,/,/,/,-24%
COc1ccc(S(=O)(=O)NC2CCN(Cc3ccccc3)CC2)cc1NC(C)=O,2%,/,-15%,-2%,-12%,-12%
CCOC(=O)c1c(-c2ccc(OC)cc2)oc2ccc(OC(=O)N(C)C)cc12,0.32µM*,-69%,?,-15%,?,-26%
Cc1cccc(/C=N\N=C\c2cccc(C)c2)c1,9%,-11%,?,7%,7.4µM*,4%
COC(=O)c1cccc(C23CC4(C2)[C@H](CN(Cc2ccc(-c5ccccc5)cc2)[C@@H]4c2ccccc2)C3c2ccc(C(F)(F)F)cc2)c1 (stereo partly specified),0%,18%,?,0%,?,-2%
COc1cc(-c2nnc(SCc3c(F)cccc3Cl)o2)cc(OC)c1OC,35µM*,-31%,?,-15%,/,11%
Cc1ccc(-n2nc3ccc(N)cc3n2)cc1Cl,-21%,8%,89%,-1%,4.1µM*,0%
Nc1ccccc1SCCS(=O)(=O)c1ccc(Cl)cc1,0%,4%,-3%,0%,0%,-1%
COc1ccc(N(C)S(=O)(=O)c2cccc(C(=O)Nc3cccc(C(=O)NC4CC4)c3)c2)cc1,14µM*,/,5.2µM*,-4%,15µM*,-3%
COc1ccc(S(=O)(=O)N2CCCN(Cc3cccc(F)c3)CC2)cc1,10%,-6%,19%,?,12µM*,-4%
CC/C(=N/Nc1ccc(Cl)cc1)c1cnnc(SC)n1,-20%,12%,?,-1%,?,9%
COc1ccc(CCNC(=O)CN2C(=O)c3cccc4cccc(c34)C2=O)cc1OC,-3%,3%,12%,0%,10µM*,-2%
COc1ccc2cc3cc(C(=O)NCCCN4CCC(C)CC4)oc3nc2c1,?,1%,?,2%,-31%,14%
CC(C)c1ccc(NC(=O)c2ccccc2NC(=O)C2CCCCC2C(=O)O)cc1 (stereo unspecified),-4%,17%,141%,-1%,169%,-7%
SMILES,HCV inhibitor,NS1 function inh,Pf growth 48h,SARS PLP yeast,Pf growth 96h,AMA1-RON2 inh
Cc1oc2ccc(OC(=O)c3cccs3)cc2c1C(=O)OC(C)C,-16%,-40%,38%,-79%,18%,49%
CCN(CC)S(=O)(=O)c1ccc(NC(=O)Nc2cccc(C(F)(F)F)c2)cc1,11µM*,-8%,5.2µM*,-5%,/,5%
COc1ccc(CN(CC(=O)NCc2ccc(F)cc2)C(=O)CCC(=O)Nc2ccccn2)cc1,13%,-18%,0%,2%,51%,-16%
CCCC(NCC(=O)Nc1cc(S(=O)(=O)N2CCOCC2)ccc1OC)c1ccccc1 (stereo unspecified),?,/,12µM*,-2%,12µM*,-5%
CC1CCC(C(C)C)C(OC(=O)CSc2n[nH]c(=O)[nH]c2=O)C1 (stereo unspecified),?,-7%,-10%,-2%,13µM*,2%
Cc1nn(C)cc1S(=O)(=O)Nc1ccc(C(F)(F)F)cc1,10%,14%,32%,1%,-6%,-4%
CC(C)Cn1c(SCC(=O)N2CCN(S(=O)(=O)c3ccccc3)CC2)nc2ccccc21,?,-14%,3.3µM*,2%,/,1%
COc1cc2nc(=S)n3[nH]c(COc4ccccc4C)nc3c2cc1OC,-11%,13%,?,3%,-8%,49%
CCCOc1ccccc1NC(=O)c1ccc(N)cc1,7.1µM*,-16%,20%,-2%,?,-6%
O=S(=O)(Nc1cccc(S(=O)(=O)N2CCCCCC2)c1)c1ccc(F)cc1F,1%,/,/,2%,/,-12%
COc1ccc(C(=O)Oc2ccc[nH]c2=O)cc1,11%,2%,?,2%,13%,24%
COc1ccc(NC(=O)CSCC(=O)N(C)CC(=O)Nc2cccc3ccccc23)cc1,7%,/,7%,-4%,2%,1%
O=C(COc1ccccc1Cl)Nc1ccc2c(c1)C(=O)NC2=O,8%,-7%,1%,-1%,?,15%
O=C1NN=C(c2ccc(Cl)cc2)CC1c1cccc(Br)c1 (stereo unspecified),-17%,4%,4.1µM*,-14%,12%,-2%
O=C(Nc1ccc(Cl)cc1)c1cccc(S(=O)(=O)Nc2ccccn2)c1,/,7%,12%,-3%,13µM*,-5%
C=CCNCCCCOc1c(Cl)cc(C)cc1Br,12%,-8%,9.3µM*,-5%,-60%,-4%
CCCOc1ccc(/C=N/Nc2ccccc2[N+](=O)[O-])c(O)c1,11%,-5%,233%,-12%,14%,-16%
COc1ccc(C)cc1NC(=O)NNC(=O)c1ccoc1C,18%,-4%,72%,-5%,-55%,9%
O=C(c1ccc(Cl)cc1)N1CCN(S(=O)(=O)/C=C/c2ccccc2)CC1,?,/,?,1%,?,0%

# Screens: PubChem BioAssay, National Center for Advancing Translational Sciences (NCATS)
